Data: PubChem BioAssay (NCATS)
Records with an inconclusive call do not appear. Calls of active or inactive are those of the source. Unless noted, the call rests on the fitted dose curve; in most records, active means well fitted curve in either direction with a large enough effect (not every such curve was filed as active); inconclusive means small, poorly fitted or top-dose-only effect, or another doubt; inactive means flat fitted curve, though single readings scatter.

What was measured:
[1] = target: Lysosomal acid glucosylceramidase (Homo sapiens) (UniProt P04062); assay: Glucocerebrosidase-p2 (AID 348; in the data active means potency below about 10 µM; further: potency means the concentration at half of the fitted maximal effect); conditions: purified GBA, blue fluorogenic substrate, 40 min
Summary of the method: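 Normal human glucocerebrosidase (0.2 nM) with blue fluorogenic substrate (80 uM final) in citrate/phosphate pH 5.9 with 10mM sodium taurocholate, 0.01% tween-20; 40 min RT, NaOH/glycine stop; fluorescence Ex 365/Em 440; AC50 from a titration from 0.6 nM upwards.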

[2] = AP1 Signaling Pathway (AID 357); conditions: ME-180 AP-1-bla reporter, EGF-induced, beta-lactamase ratio, 5 h; at 7.69 µM (top of the series) unless noted;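 further: ME-180 reporter cells stimulated with EGF at its EC50 level; on the % scale 0 is the no-effect control and ±100 the full control effect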
Summary of the method: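 AP-1-bla ME-180 cells, Opti-MEM + 0.5% dialyzed FBS, plated overnight 37 °C. Cpd titration + EC50 EGF, 5 h 37 °C. CCF4 2.5 h RT; ex 405, em 460/530 ratio → %activity, AC50.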

[3] = target: Cytochrome P450 1A2 (Homo sapiens) (UniProt P05177); assay: p450-cyp1a2 (AID 410; calls by dose curve; further: potency means the concentration at half of the fitted maximal effect;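 on activity change, negative = inhibition: -100% = full effect of reference inhibitor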); conditions: recombinant CYP1A2, luciferin-ME demethylation, luminescence; series mostly up to 11.4 µM
Summary of the method: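 20nM CYP1A2, 100uM Luciferin-ME (=Km), 100mM KPO4; cpd 10 min RT; +NADPH regen, 60 min RT; stop/detect 20 min; luminescence. Normalized to furafylline 57 uM = full inhibition.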

[4] = NFAT Signaling Pathway (AID 444); conditions: Jurkat NFAT-bla M1, carbachol, beta-lactamase ratio, 5 h; at 7.69 µM (top of the series) unless noted;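 further: carbachol stimulus at about its EC50 of 1 µM final; on the % scale 0 is the no-effect control and ±100 the full control effect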
Summary of the method: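 Read-out: CCF4 FRET ratio (460 nm/530 nm) after 1 h RT dye loading, used for %activity and AC50 from titration series. Cells: Jurkat NFAT-β-lactamase/M1 line, treated with compound plus 1 uM carbachol for 5 h, 37 °C.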

[5] = Stat Signaling Pathway (AID 446); conditions: ME-180 (cervical carcinoma) SIE beta-lactamase reporter, IL-6 stimulated, 5 h; at 7.69 µM (top of the series) unless noted;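 further: ME-180 cervical cancer cells given 40 pM IL-6 alongside compound; SIE-controlled beta-lactamase reporter measured as 460/530 nm FRET emission ratio; on the % scale 0 is the no-effect control and ±100 the full control effect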
Summary of the method: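 Emission at 460 and 530 nm (excitation 405 nm) reports SIE-controlled beta-lactamase in ME-180 cells. Cells received compound with 40 pM IL-6 for 5 hrs at 37 C; data scaled between 300 pM IL-6 and 125 nM JAK-inhibitor controls.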

[6] = target: Glucocorticoid receptor (Homo sapiens) (UniProt P04150); assay: GR-GFP Redistribution (AID 450;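 active means compounds whose dose series gives a full or clear partial fitted curve of increased nuclear translocation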; further: potency means the concentration at half of the fitted maximal effect); conditions: U2OS GR-GFP nuclear translocation, laser cytometry, 2 h
[7] = target: Glucocorticoid receptor (Homo sapiens) (UniProt P04150); assay: GR-EFC Redistribution (AID 451; calls by dose curve; further: potency means the concentration at half of the fitted maximal effect); conditions: CHO-K1 GR-EFC translocation, beta-gal luminescence, 2 h
Summary of the method: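 Translocation of GR-ED fusion to nuclear EA restores b-gal, read by luminescence after 1 h room-temperature detection. Engineered CHO-K1 biosensor cells, 1,000/well, exposed 2 h at 37 C to titrations up to 46 uM final.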

[8] = target: Mitogen-activated protein kinase 10 (Mus musculus) (UniProt Q61831); assay: JNK3 AlphaScreen Assay (AID 530); conditions: JNK3 lysate, c-Jun phosphorylation; series mostly up to 11.4 µM;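 further: kinase came from lysate of stimulated human HepG2 cells; signal reports phosphorylation of biotinylated GST-cJun 1-79 at Ser73 with 10 µM ATP; on the % scale 0 is the no-effect control and ±100 the full control effect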
Summary of the method: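 Kinase buffer: 20 mM Tris-HCl pH 7.6, 10 mM MgCl2, 1 mM DTT, 0.1 mM Na3VO4, 0.01% Tween-20; ATP 10 uM. Substrate biotin-GST-cJun(1-79), enzyme from activated HepG2 lysates. Detection by Ser73 phospho-antibody AlphaScreen.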

[9] = target: 3',5'-cyclic-AMP phosphodiesterase 4B (Homo sapiens) (UniProt Q07343); assay: qHTS Assay for Inhibitors of PDE-IV (AID 607; active means well fitted activation curve with a large enough effect in the main read-out, with a control signal flat, not every such curve was filed as active; further: % of control where 0% means no effect); conditions: HEK293 ACTOne CNG channel cells, membrane potential fluorescence; series mostly up to 22.9 µM
Summary of the method: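 The readout is membrane depolarisation from a cAMP-sensing CNG channel, detected with a potential dye at ex 535/em 590. Cells were HEK293-derived (endogenous PDE-IV) at 1000 cells/well, titrated up to 22.9 uM final.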

Cytochrome P450 1A2 (Homo sapiens), sequence (P05177 whole entry, looked up): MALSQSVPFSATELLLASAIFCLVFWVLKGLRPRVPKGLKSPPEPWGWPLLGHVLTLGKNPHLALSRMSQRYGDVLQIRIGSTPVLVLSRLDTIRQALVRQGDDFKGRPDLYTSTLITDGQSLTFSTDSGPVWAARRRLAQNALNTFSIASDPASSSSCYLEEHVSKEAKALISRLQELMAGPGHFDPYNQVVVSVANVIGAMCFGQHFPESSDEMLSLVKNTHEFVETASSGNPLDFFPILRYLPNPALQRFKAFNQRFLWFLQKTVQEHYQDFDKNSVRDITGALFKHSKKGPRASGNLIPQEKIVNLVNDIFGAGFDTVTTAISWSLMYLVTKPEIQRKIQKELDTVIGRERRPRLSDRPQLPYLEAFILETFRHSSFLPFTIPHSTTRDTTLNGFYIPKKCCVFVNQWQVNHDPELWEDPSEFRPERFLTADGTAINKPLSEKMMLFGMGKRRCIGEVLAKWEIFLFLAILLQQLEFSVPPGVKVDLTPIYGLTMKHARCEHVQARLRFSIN
Glucocorticoid receptor (Homo sapiens), sequence (P04150 whole entry, looked up, the tested form may be a part): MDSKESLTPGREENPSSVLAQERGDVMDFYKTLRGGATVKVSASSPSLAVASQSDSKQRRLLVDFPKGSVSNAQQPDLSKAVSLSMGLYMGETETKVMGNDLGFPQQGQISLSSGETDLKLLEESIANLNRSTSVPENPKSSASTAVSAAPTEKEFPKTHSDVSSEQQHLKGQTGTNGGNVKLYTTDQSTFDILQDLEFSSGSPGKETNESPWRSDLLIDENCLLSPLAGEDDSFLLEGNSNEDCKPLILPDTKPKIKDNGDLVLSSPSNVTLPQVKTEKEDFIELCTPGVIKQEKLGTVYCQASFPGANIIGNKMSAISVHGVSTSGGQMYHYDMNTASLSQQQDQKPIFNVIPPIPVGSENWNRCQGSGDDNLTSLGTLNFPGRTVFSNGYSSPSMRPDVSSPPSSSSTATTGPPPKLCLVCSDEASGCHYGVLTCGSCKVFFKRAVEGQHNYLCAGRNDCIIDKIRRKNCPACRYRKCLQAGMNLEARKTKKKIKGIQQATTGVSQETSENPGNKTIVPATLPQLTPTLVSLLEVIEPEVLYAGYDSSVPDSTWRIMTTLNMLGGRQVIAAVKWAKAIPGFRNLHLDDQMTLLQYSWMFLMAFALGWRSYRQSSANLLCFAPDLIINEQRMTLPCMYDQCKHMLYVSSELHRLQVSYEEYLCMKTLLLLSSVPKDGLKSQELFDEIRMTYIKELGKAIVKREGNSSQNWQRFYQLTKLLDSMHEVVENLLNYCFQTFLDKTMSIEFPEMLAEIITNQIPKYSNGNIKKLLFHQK
Lysosomal acid glucosylceramidase (Homo sapiens), sequence (P04062 whole entry, looked up): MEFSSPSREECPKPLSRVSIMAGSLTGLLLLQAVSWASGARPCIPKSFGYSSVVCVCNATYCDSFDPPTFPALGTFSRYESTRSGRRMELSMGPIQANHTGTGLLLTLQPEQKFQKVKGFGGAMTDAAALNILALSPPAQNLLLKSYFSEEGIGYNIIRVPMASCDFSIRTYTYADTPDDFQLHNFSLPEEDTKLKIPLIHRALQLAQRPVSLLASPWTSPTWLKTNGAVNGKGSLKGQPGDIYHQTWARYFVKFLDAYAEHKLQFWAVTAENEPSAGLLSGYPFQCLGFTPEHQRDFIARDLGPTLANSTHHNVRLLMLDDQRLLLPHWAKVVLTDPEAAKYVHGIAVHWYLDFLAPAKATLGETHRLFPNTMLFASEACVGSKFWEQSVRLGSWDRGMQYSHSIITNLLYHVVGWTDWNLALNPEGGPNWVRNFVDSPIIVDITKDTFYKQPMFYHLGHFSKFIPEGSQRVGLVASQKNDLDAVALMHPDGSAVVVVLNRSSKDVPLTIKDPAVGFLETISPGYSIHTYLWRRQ
3',5'-cyclic-AMP phosphodiesterase 4B (Homo sapiens), sequence (Q07343 whole entry, looked up): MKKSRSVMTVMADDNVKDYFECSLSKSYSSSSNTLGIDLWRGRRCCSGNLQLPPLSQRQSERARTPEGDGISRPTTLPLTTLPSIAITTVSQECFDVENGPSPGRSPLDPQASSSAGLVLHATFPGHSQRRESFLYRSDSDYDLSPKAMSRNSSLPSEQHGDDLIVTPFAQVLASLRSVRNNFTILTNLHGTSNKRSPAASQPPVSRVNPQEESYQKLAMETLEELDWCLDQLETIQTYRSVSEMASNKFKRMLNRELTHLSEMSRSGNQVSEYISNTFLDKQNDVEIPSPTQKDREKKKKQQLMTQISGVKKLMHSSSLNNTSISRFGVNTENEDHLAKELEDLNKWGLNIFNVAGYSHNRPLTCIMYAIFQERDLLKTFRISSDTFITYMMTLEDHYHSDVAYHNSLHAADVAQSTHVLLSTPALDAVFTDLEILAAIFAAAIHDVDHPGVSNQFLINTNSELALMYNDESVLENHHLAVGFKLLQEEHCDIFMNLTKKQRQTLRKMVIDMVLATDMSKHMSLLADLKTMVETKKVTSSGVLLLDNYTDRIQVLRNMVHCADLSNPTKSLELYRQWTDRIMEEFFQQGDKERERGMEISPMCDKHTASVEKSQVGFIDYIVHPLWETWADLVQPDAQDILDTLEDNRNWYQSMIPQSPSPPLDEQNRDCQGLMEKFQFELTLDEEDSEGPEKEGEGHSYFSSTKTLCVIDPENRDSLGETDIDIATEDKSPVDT

O=C(Nc1ccc2oc(=O)c(C(=O)O)cc2c1)Oc1ccccc1
inactive: Potency [1] > 11.4 µM | activity change, negative = inhibition [2] -4.82% | activity change, negative = inhibition [3] -15.3% [at 2.29 µM] | activity change, negative = inhibition [4] 9.87% | activity, negative = inhibition [5] 1.95% | Potency [6] > 46 µM | Potency [7] > 9.22 µM | Potency [8] | Potency [9]

Cc1ccc(S(=O)(=O)O[C@@H]2[C@H]([C@@H]3COC(C)(C)O3)O[C@H]3OC(C)(C)O[C@@H]32)cc1
inactive: Potency [1] > 11.4 µM | activity change, negative = inhibition [2] 1.73% | Potency [3] | activity change, negative = inhibition [4] 3.01% | activity, negative = inhibition [5] 7.9% | Potency [6] > 46 µM | Potency [7] > 9.22 µM | Potency [8] | Potency [9]

O=C(O)C[C@H](Cc1ccccc1)C(=O)O
inactive: Potency [1] > 11.4 µM | activity change, negative = inhibition [2] 11% | Potency [3] | activity change, negative = inhibition [4] 2.62% | activity, negative = inhibition [5] -5.23% | Potency [6] > 46 µM | Potency [7] > 9.22 µM | Potency [8] | Potency [9]

CC[C@@H](Nc1ncnc2nc[nH]c12)C(=O)O
inactive: Potency [1] > 11.4 µM | activity change, negative = inhibition [2] -11.2% | Potency [3] | activity change, negative = inhibition [4] -4.99% | activity, negative = inhibition [5] 0.774% | Potency [6] > 46 µM | Potency [7] > 9.22 µM | Potency [8] | Potency [9]

c1ccc2c(CC3NCCN3)cccc2c1
inactive: Potency [1] > 11.4 µM | activity change, negative = inhibition [2] 7.37% | Potency [3] | activity change, negative = inhibition [4] -8.06% | activity, negative = inhibition [5] 1.71% | Potency [6] > 46 µM | Potency [7] > 9.22 µM | Potency [8] | Potency [9]

CC(C)(C)CNCCO
inactive: Potency [1] > 11.4 µM | activity change, negative = inhibition [2] -7.33% | activity change, negative = inhibition [3] 6.2% [at 2.29 µM] | activity change, negative = inhibition [4] 4.1% | activity, negative = inhibition [5] 7.24% | Potency [6] > 46 µM | Potency [7] > 9.22 µM | Potency [8] | Potency [9]

Oc1ccc2ccccc2c1C=NCc1c(O)ccc2ccccc12
inactive: Potency [1] > 11.4 µM | activity change, negative = inhibition [2] -5.07% | activity change, negative = inhibition [4] 12.6% | activity, negative = inhibition [5] -21.2% | Potency [6] > 46 µM | Potency [7] > 9.22 µM | Potency [8] | Potency [9]
active: Potency [3] 1.58 µM

Cn1c(=O)c2[nH]c(CCC(=O)O)nc2n(C)c1=O
inactive: Potency [1] > 11.4 µM | activity change, negative = inhibition [2] 0.0396% | Potency [3] | activity change, negative = inhibition [4] 10.1% | activity, negative = inhibition [5] -0.184% | Potency [6] > 46 µM | Potency [7] > 9.22 µM | Potency [8] | Potency [9]

O=C(O)CNc1ccc(C(=O)O)cc1
inactive: Potency [1] > 11.4 µM | activity change, negative = inhibition [2] -2.61% | Potency [3] | activity change, negative = inhibition [4] 12.8% | activity, negative = inhibition [5] 6.8% | Potency [6] > 46 µM | Potency [7] > 9.22 µM | Potency [8] | Potency [9]

N=C(N)c1ccc(-c2ccc(-c3ccc(C(=N)N)cc3)o2)cc1
inactive: Potency [1] > 11.4 µM | activity change, negative = inhibition [2] 7.04% | Potency [3] | activity change, negative = inhibition [4] 7.72% | activity, negative = inhibition [5] 10.3% | Potency [6] > 46 µM | Potency [7] > 9.22 µM | Potency [8] | Potency [9]

O=C(O)CCC(=O)c1ccc(Cl)cc1
inactive: Potency [1] > 11.4 µM | activity change, negative = inhibition [2] 11.6% | Potency [3] | activity change, negative = inhibition [4] -7.55% | activity, negative = inhibition [5] 17.9% | Potency [6] > 46 µM | Potency [7] > 9.22 µM | Potency [8] | Potency [9]

Oc1cccnc1CN1CCCCC1
inactive: Potency [1] > 11.4 µM | activity change, negative = inhibition [2] -3.72% | Potency [3] | activity change, negative = inhibition [4] 11.7% | activity, negative = inhibition [5] 16.8% | Potency [6] > 46 µM | Potency [7] > 9.22 µM | Potency [8] | Potency [9]

O=[N+]([O-])c1ccc(NN=C2c3ccccc3Cc3ccccc32)c([N+](=O)[O-])c1
inactive: Potency [1] > 11.4 µM | activity change, negative = inhibition [2] 26.1% | activity change, negative = inhibition [4] -1.66% | activity, negative = inhibition [5] 19.7% | Potency [6] > 46 µM | Potency [7] > 9.22 µM | Potency [8] | Potency [9]
active: Potency [3] 0.794 µM

C/C(=N\O)c1cccc[n+]1Cc1ccccc1
inactive: Potency [1] > 11.4 µM | activity change, negative = inhibition [2] -1.8% | Potency [3] | activity change, negative = inhibition [4] -12.3% | activity, negative = inhibition [5] 11.4% | Potency [6] > 46 µM | Potency [7] > 9.22 µM | Potency [8] | Potency [9]

Cc1ccnc(NS(=O)(=O)c2ccc(N=[N+]=[N-])cc2)n1
inactive: Potency [1] > 11.4 µM | activity change, negative = inhibition [2] -2.39% | Potency [3] | activity change, negative = inhibition [4] 4.09% | activity, negative = inhibition [5] 1.25% | Potency [6] > 46 µM | Potency [7] > 9.22 µM | Potency [8] | Potency [9]

C[N+]1([C@H](CO)Cc2c[nH]c3ccccc23)Cc2ccccc2C1
inactive: Potency [1] > 11.4 µM | activity change, negative = inhibition [2] -7.62% | Potency [3] | activity change, negative = inhibition [4] -15.6% | activity, negative = inhibition [5] 13.4% | Potency [6] > 46 µM | Potency [7] > 9.22 µM | Potency [8] | Potency [9]
